Results on nine molecules are retold here after PubChem BioAssay (NCI).

Compounds without any hit were thinned out: in the full panel of roughly 79,000, 15% have a hit. Values without a mark were called inactive. The source made the active and inactive calls. Rule as the data show it: active = growth inhibition above about 70%; inactive = the rest.

Experiment [1] is described as follows: NCI Yeast Anticancer Drug Screen. Data for the rad50 strain (AID 155).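 Also: 0% = growth of vehicle-only cultures of the same strain.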 The following applies: S. cerevisiae rad50 strain growth inhibition, active compounds read high. Summed up:
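DNA repair mutant yeast, compound exposure, growth read-out; inhibition is taken relative to vehicle.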

The nature of experiment [2]: NCI Yeast Anticancer Drug Screen. Data for the mec2-1 strain (AID 157). The following applies: S. cerevisiae mec2-1 strain, active compounds read high. Summed up: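 Strain: mec2-1 (DNA repair/cell cycle alteration). Compound exposure, then growth measured; inhibition expressed relative to vehicle.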
Experiment [3] is described as follows: NCI Yeast Anticancer Drug Screen. Data for the sgs1 mgt1 strain (AID 161).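 Also: 0% = growth of cultures given vehicle only.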 As to conditions: S. cerevisiae sgs1 mgt1 strain, active compounds read high. Summed up: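 Genetically altered yeast, compound exposure, growth inhibition relative to vehicle.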
Experiment [4] is described as follows: NCI Yeast Anticancer Drug Screen. Data for the cln2 rad14 strain (AID 165).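 Also: 0% = growth equal to vehicle treated cultures.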 As to conditions: S. cerevisiae cln2 rad14 strain, active compounds read high. Summed up:
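Compounds are applied to the cln2 rad14 yeast strain, and growth is then compared with that of vehicle-treated cultures to give inhibition.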

A short description of experiment [5]: NCI Yeast Anticancer Drug Screen. Data for the bub3 strain (AID 167). The following applies: S. cerevisiae bub3 mutant strain, active compounds read high. Summed up:
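In this screen, a yeast mutant lacking normal mitotic checkpoint function is challenged with compound. Relative growth versus vehicle gives the inhibition value.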

The nature of experiment [6]: NCI Yeast Anticancer Drug Screen. Data for the mlh1 rad18 strain (AID 175). As to conditions: S. cerevisiae mlh1 rad18 strain growth inhibition, active compounds read high. A digest of the protocol:
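Read-out is yeast growth inhibition, calculated against vehicle-only controls. The compound was applied to a strain engineered with DNA damage repair alterations.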

The mark [7] stands for this setting: at 5.0 µM (retest, dose inferred, filed as 0.5).
The mark [8] stands for this setting: at 50.0 µM (retest, dose inferred, filed as 5.0).

Take `CCC(=O)OC1CCC(C2CCCCC2)CC1` (configuration not stated): the growth inhibition in experiment [1] (setting [7]) is 3%; in experiment [1] (setting [8]) it was 8%; in experiment [1] (at 50.0 µM), -4.95%; in experiment [2] (setting [7]) it was 1%; in experiment [2] (setting [8]), 2%; in experiment [2] (at 50.0 µM), -9.55%. In addition, the growth inhibition in experiment [3] (setting [7]) was 2%; in experiment [3] (setting [8]), 5%; in experiment [3] (at 50.0 µM), 16.7%; in experiment [4] (setting [7]), 5%; in experiment [4] (setting [8]), 7%; in experiment [4] (at 50.0 µM) it was -21.2%. Besides, the growth inhibition in experiment [5] (setting [7]) was 65%; in experiment [5] (setting [8]), 70% (active); in experiment [5] (at 50.0 µM) it was 61.1%; in experiment [6] (setting [7]), 4%; in experiment [6] (setting [8]), 10%; in experiment [6] (at 50.0 µM), 36.8%.
As to `CCC(=O)C(=O)CC1CC(c2ccco2)=Nc2ccccc2S1` (configuration not stated), the growth inhibition in experiment [1] (setting [7]) is 9%; in experiment [1] (setting [8]), 97% (active); in experiment [1] (at 50.0 µM) it was -0.45%; in experiment [2] (setting [7]), 13%; in experiment [2] (setting [8]) it was 98% (active); in experiment [2] (at 50.0 µM), 5.65%. Further, the growth inhibition in experiment [3] (setting [7]) was 28%; in experiment [3] (setting [8]), 94% (active); in experiment [3] (at 50.0 µM), 22.6%; in experiment [4] (setting [7]), 6%; in experiment [4] (setting [8]) it was 97% (active); in experiment [4] (at 50.0 µM), -24.4%. In addition, the growth inhibition was 14% in experiment [5] (setting [7]); 96% (active) in experiment [5] (setting [8]); 6.35% in experiment [5] (at 50.0 µM); 14% in experiment [6] (setting [7]); 98% (active) in experiment [6] (setting [8]); 18.5% in experiment [6] (at 50.0 µM).
In the case of `CCCCCCCCCCCCCC(N)c1ccc(C)cc1` (configuration not stated), the growth inhibition in experiment [1] (setting [7]) was 60%; in experiment [1] (setting [8]) it was 97% (active); in experiment [1] (at 50.0 µM) it was 99% (active); in experiment [2] (setting [7]), 0%; in experiment [2] (setting [8]), 98% (active); in experiment [2] (at 50.0 µM), 99.2% (active). In addition, the growth inhibition was 99% (active) in experiment [3] (setting [7]); 98% (active) in experiment [3] (setting [8]); 99.5% (active) in experiment [3] (at 50.0 µM); 3% in experiment [4] (setting [7]); 97% (active) in experiment [4] (setting [8]); 97.7% (active) in experiment [4] (at 50.0 µM). Further, the growth inhibition in experiment [5] (setting [7]) was 13%; in experiment [5] (setting [8]), 97% (active); in experiment [5] (at 50.0 µM), 98.5% (active); in experiment [6] (setting [7]) it was 33%; in experiment [6] (setting [8]), 97% (active); in experiment [6] (at 50.0 µM) it was 98.3% (active).
Turning to `CCOC(=O)c1ccc2c3c([nH]c2c1C)-c1ccccc1CC3`, the growth inhibition is 12% in experiment [1] (setting [7]); 93% (active) in experiment [1] (setting [8]); 93.5% (active) in experiment [1] (at 50.0 µM); -7% in experiment [2] (setting [7]); 94% (active) in experiment [2] (setting [8]); 94% (active) in experiment [2] (at 50.0 µM). In addition, the growth inhibition was 14% in experiment [3] (setting [7]); 95% (active) in experiment [3] (setting [8]); 94.7% (active) in experiment [3] (at 50.0 µM); -9% in experiment [4] (setting [7]); 91% (active) in experiment [4] (setting [8]); 90.7% (active) in experiment [4] (at 50.0 µM). The growth inhibition is 1% in experiment [5] (setting [7]); 94% (active) in experiment [5] (setting [8]); 94.2% (active) in experiment [5] (at 50.0 µM); 14% in experiment [6] (setting [7]); 94% (active) in experiment [6] (setting [8]); 91.9% (active) in experiment [6] (at 50.0 µM).
For `O=C1c2ccccc2C(=O)c2cc(N3C(=O)C=CC3=O)ccc21`, the growth inhibition is 54% in experiment [1] (setting [7]); 83% (active) in experiment [1] (setting [8]); 90.7% (active) in experiment [1] (at 50.0 µM); 50% in experiment [2] (setting [7]); 89% (active) in experiment [2] (setting [8]); 92% (active) in experiment [2] (at 50.0 µM). Also, the growth inhibition was 96% (active) in experiment [3] (setting [7]); 98% (active) in experiment [3] (setting [8]); 91.5% (active) in experiment [3] (at 50.0 µM); 53% in experiment [4] (setting [7]); 99% (active) in experiment [4] (setting [8]); 91.7% (active) in experiment [4] (at 50.0 µM). Further, the growth inhibition in experiment [5] (setting [7]) is 97% (active); in experiment [5] (setting [8]), 97% (active); in experiment [5] (at 50.0 µM), 87.8% (active); in experiment [6] (setting [7]), 47%; in experiment [6] (setting [8]), 80% (active); in experiment [6] (at 50.0 µM), 91.5% (active).
Regarding `O=C(N=Nc1cccc(Cl)c1)NNc1cccc(Cl)c1`, the growth inhibition in experiment [1] (setting [7]) was 12%; in experiment [1] (setting [8]) it was 98% (active); in experiment [1] (at 50.0 µM) it was 85.8% (active); in experiment [2] (setting [7]) it was -11%; in experiment [2] (setting [8]) it was 99% (active); in experiment [2] (at 50.0 µM), 90.6% (active). Besides, the growth inhibition in experiment [3] (setting [7]) was -9%; in experiment [3] (setting [8]), 91% (active); in experiment [3] (at 50.0 µM) it was 83.2% (active); in experiment [4] (setting [7]) it was 26%; in experiment [4] (setting [8]), 99% (active); in experiment [4] (at 50.0 µM), 83.5% (active). The growth inhibition is -24% in experiment [5] (setting [7]); 99% (active) in experiment [5] (setting [8]); 86.3% (active) in experiment [5] (at 50.0 µM); -6% in experiment [6] (setting [7]); 98% (active) in experiment [6] (setting [8]); 85.4% (active) in experiment [6] (at 50.0 µM).
`Cc1ccc2c(c1)CSCCO2`: the growth inhibition was 86% (active) in experiment [1] (setting [7]); 99% (active) in experiment [1] (setting [8]); 99.3% (active) in experiment [1] (at 50.0 µM); 87% (active) in experiment [2] (setting [7]); 100% (active) in experiment [2] (setting [8]); 99.7% (active) in experiment [2] (at 50.0 µM). Further, the growth inhibition in experiment [3] (setting [7]) is 87% (active); in experiment [3] (setting [8]), 99% (active); in experiment [3] (at 50.0 µM), 99.5% (active); in experiment [4] (setting [7]) it was 50%; in experiment [4] (setting [8]), 100% (active); in experiment [4] (at 50.0 µM) it was 99.3% (active). Besides, the growth inhibition in experiment [5] (setting [7]) is 90% (active); in experiment [5] (setting [8]), 99% (active); in experiment [5] (at 50.0 µM), 99.5% (active); in experiment [6] (setting [7]), 92% (active); in experiment [6] (setting [8]), 99% (active); in experiment [6] (at 50.0 µM), 99.5% (active).
On to `Cc1cc(Cl)cc2c1OCN(C)C2`, for which the growth inhibition in experiment [1] (setting [7]) is 0%; in experiment [1] (setting [8]), 93% (active); in experiment [1] (at 50.0 µM) it was 99% (active); in experiment [2] (setting [7]) it was 1%; in experiment [2] (setting [8]), 96% (active); in experiment [2] (at 50.0 µM), 99.2% (active). In addition, the growth inhibition was 1% in experiment [3] (setting [7]); 97% (active) in experiment [3] (setting [8]); 98.8% (active) in experiment [3] (at 50.0 µM); -6% in experiment [4] (setting [7]); 96% (active) in experiment [4] (setting [8]); 99.3% (active) in experiment [4] (at 50.0 µM). Besides, the growth inhibition in experiment [5] (setting [7]) is -5%; in experiment [5] (setting [8]), 94% (active); in experiment [5] (at 50.0 µM), 99% (active); in experiment [6] (setting [7]), 0%; in experiment [6] (setting [8]), 94% (active); in experiment [6] (at 50.0 µM), 99.5% (active).
On to `Fc1ccc(NC(=S)SCc2ccc(Cl)cc2)c(F)c1`, for which the growth inhibition was 19% in experiment [1] (setting [7]); 99% (active) in experiment [1] (setting [8]); 99.3% (active) in experiment [1] (at 50.0 µM); 11% in experiment [2] (setting [7]); 99% (active) in experiment [2] (setting [8]); 99.6% (active) in experiment [2] (at 50.0 µM). Also, the growth inhibition is 13% in experiment [3] (setting [7]); 99% (active) in experiment [3] (setting [8]); 99.5% (active) in experiment [3] (at 50.0 µM); -2% in experiment [4] (setting [7]); 99% (active) in experiment [4] (setting [8]); 99.4% (active) in experiment [4] (at 50.0 µM). The growth inhibition was 19% in experiment [5] (setting [7]); 98% (active) in experiment [5] (setting [8]); 99.5% (active) in experiment [5] (at 50.0 µM); 7% in experiment [6] (setting [7]); 98% (active) in experiment [6] (setting [8]); 99.5% (active) in experiment [6] (at 50.0 µM).
